# Screening results (PubChem BioAssay)
# aSyn yeast inh – alpha-synuclein toxicity inhibition in yeast; Yeast expressing alpha-synuclein, growth rescue, BacTiter-Glo, 24 h; Potency, µM (doses to about 46.1 µM), usual class: activators; 0.14% of 370,000 active; also: nearly all actives have a fitted effect of over 65% in size
#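 Screening used galactose-induced yeast with toxic alpha-synuclein levels, exposed to compound for 24 hr at 30 deg C. Cell growth, read with BacTiter-Glo luminescence, gave the measured signal.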
# TDP-43 yeast inh – TDP-43 toxicity inhibition in yeast. Potency, µM (titrated, usually from 46.1 µM), usual class: activators. TDP-43 expressing yeast growth rescue, BacTiter-Glo, 24 h. 1.8% of 410,000 active; also: nearly all actives have a fitted effect of over 50% in size
#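 Readout is BacTiter-Glo luminescence of cell growth, so inhibitors register as activators. TDP-43-expressing yeast at OD600=0.02 in galactose medium, after raffinose pregrowth to mid-log, were incubated with compound for 24 hr at 30 deg C.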
# TSG101-PTAP inh – blocks PTAP/TSG101 interaction to inhibit HIV-1 budding; Q99816; Fluorescence polarization, FITC-PTAP peptide / Tsg101 binding; Potency, µM (top dose mostly 115 µM), usual class: inhibitors; 340,000 tested, under 10 active; active = well fitted inhibition curve with a large enough effect in the main read-out, with a control signal flat, not every such curve was filed as active; inconclusive = small, poorly fitted or top-dose-only effect, or effect the other way, or a change in a side signal; inactive = no such curve, though single readings can be large or run the other way
# Target sequence (Q99816 whole entry, looked up): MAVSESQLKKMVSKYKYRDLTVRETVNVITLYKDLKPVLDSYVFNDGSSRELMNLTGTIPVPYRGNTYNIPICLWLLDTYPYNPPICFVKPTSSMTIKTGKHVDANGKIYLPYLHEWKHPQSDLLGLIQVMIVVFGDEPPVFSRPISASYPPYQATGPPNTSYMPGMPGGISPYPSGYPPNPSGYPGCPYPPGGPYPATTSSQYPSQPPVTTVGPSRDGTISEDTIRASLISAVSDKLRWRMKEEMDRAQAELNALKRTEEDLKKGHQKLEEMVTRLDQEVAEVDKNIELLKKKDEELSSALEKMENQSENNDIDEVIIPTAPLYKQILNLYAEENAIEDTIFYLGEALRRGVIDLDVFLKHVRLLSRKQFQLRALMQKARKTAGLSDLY
#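 Tsg101 binding domain (10 uM final) was mixed with compound and a FITC-labeled PTAP peptide (50 nM final) in HEPES pH 7.5 buffer with NaCl, Tween 20, EDTA and TCEP; fluorescence polarization was read after 20 min at r.t.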
# Abeta yeast res – restores growth of yeast expressing A-beta42 peptide. yeast expressing A-beta42, growth rescue, OD600, 48 h; response scale: 0% DMSO, 100% iron-clioquinol control. Potency, µM (highest dose often 46.1 µM), actives largely listed as activators. 0.063% of 410,000 active. AID 1347071; also: nearly all actives have a fitted effect of over 55% in size
#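 Yeast A-beta toxicity model in growth medium with pinned compounds, 48 h at 30 C; growth read as absorbance at 600 nm. Normalized to FeCl3/clioquinol equimolar mix (positive) and DMSO (negative).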
# FUS yeast rescue – rescues growth of FUS-expressing yeast | S. cerevisiae FUS-expressing, growth rescue, OD600, 24 h | 0.24% of 390,000 active | Potency, µM (titrated, usually from 76.6 µM), actives largely listed as activators; also: nearly all actives have a fitted effect of over 55% in size
#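 Galactose (2%) drives FUS expression in yeast precultured in raffinose; seeding density OD 0.005. Test compounds incubated 24hr at 30C and 99% humidity before absorbance at 600 nm was measured.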
# Numbers stand for hits; – = inactive; ? = inconclusive; · = no result given; ! = a repeat was not active; [ ] = another dose, or the depositor's remark. Compounds with a hit are over-represented: about 2.1% of the library has one in this group of screens. Unless noted, calls follow the shape of the dose curve; as a rule, active = well fitted curve in the direction sought with a large enough effect; inconclusive = small, poorly fitted or top-dose-only effect, or another doubt; inactive = no such curve, though single readings can be large; an effect the other way counts as inactive or inconclusive.
SMILES,aSyn yeast inh,TDP-43 yeast inh,TSG101-PTAP inh,Abeta yeast res,FUS yeast rescue
COc1ccc(NC(=O)CCc2nnc3n(Cc4ccccc4Cl)c(=O)c4ccccc4n23)cc1,·,–,·,–,–
Cc1cc(S(=O)(=O)NCCc2csc(-c3cccc(F)c3)n2)ccc1F,·,–,·,?,–
COc1cccc(NC(=S)NC(=O)c2cncc(Br)c2)c1,–,12.6µM,–,?,–
N/C(CC1CC1(Cl)Cl)=N\OC(=O)c1ccccc1 (configuration not stated),–,18µM,–,–,–
Cc1cc(C)nc(NC(=O)/C=C/c2ccccc2Cl)n1,–,–,–,–[9.22 µM],–
CC(=O)c1cccc(NC(=O)CCc2c(C)nc3c(c(C)nn3-c3ccccc3)c2C)c1,·,6.3µM,·,–,–
Cc1ccc(NC(=O)C2COc3ccccc3O2)cc1 (configuration not stated),–,–,–,–,–
COc1cc(-c2coc3c(C(=O)NCc4ccc(N(C)C)cc4)cccc23)ccc1O,–,–,·,–,?
O=C(CCCn1c(=O)c2cccn2c2cccnc21)NCCc1ccc(Cl)cc1,–,22µM!,–,–,–
CN(C)c1ccc(C(=C2C=CC(=[N+](C)C)C=C2)c2c(O)c(S(=O)(=O)[O-])cc3cc(S(=O)(=O)O)ccc23)cc1,–,·,·,·,·
COc1ccc(C(O)c2nc(-c3cccc(C(C)C)c3)cs2)cc1 (configuration not stated),–,35µM,·,–,–
CCn1nc(-c2ccc(C)cc2)nc2c(=O)n(C)c(=O)nc1-2,–,·,·,·,·
Cc1c(C(=O)NCc2cccc(F)c2)oc2c1-c1[nH]ncc1CC2,·,–,·,–,–
CC1(C)Oc2ccc(NC(=O)C3COc4ccccc4O3)cc2O1 (configuration not stated),–,10µM,–,–,–
N#Cc1nc(-c2cccs2)oc1NCCc1ccccc1,–,–,–,–,–
C[C@H]1C(c2ccc(F)cc2)=NN(c2ccccc2)[C@@H]1CO,–,18µM,–,?,–
O=C(Nc1nc(-c2cccs2)c(C(=O)C(F)(F)F)s1)c1ccco1,–,14µM,–,–,–
CC(=O)Nc1sc(NC(=O)c2ccco2)nc1-c1cccs1,–,–,–,–,–
Cc1ccc(NC(=O)c2sccc2-n2cccc2)c(C)c1,–,22µM,–,–,–
COc1ccc(S(=O)(=O)N(Cc2nc(-c3cccc(C)c3)no2)C2CCCCC2)cc1,·,–,·,–,–
Cc1ccc(NC(=S)NC(=O)C2CCCC2)c(Br)c1,–[1.84 µM],14µM,–,?,–
O=C(Nc1ccccc1)C1COc2ccccc2O1 (configuration not stated),–,–,–,–,–
O=C(Nc1nc(-c2cccs2)c(-c2ccccc2)s1)c1ccco1,–,13µM,–,–,–
CC1CN(C(=O)Nc2ccc3snnc3c2)c2ccccc21 (configuration not stated),–,16µM,–,–,–
CCN1C(=O)C(CC(=O)Nc2ccc(F)cc2)N(Cc2ccco2)C1=S (configuration not stated),–,–,–,–,–
SMILES,aSyn yeast inh,TDP-43 yeast inh,TSG101-PTAP inh,Abeta yeast res,FUS yeast rescue
COc1ccccc1N(C)S(=O)(=O)c1ccc(Cl)c(C(=O)Nc2cccc(C)n2)c1,–,–,–,–,–
Clc1ccc(Sc2ccccn2)cc1,–,–,–,–,–
COc1cc(C(O)c2nc(-c3ccccc3C)cs2)ccc1F (configuration not stated),–,?,·,–,–
O=C(OCC(=O)N1CCCC1=O)c1nc(Cl)c(Cl)c(Cl)c1Cl,–,25µM,–,–,–
COc1cccc(CNC(=O)c2cc(-c3cccc(OC)c3)n[nH]2)c1,·,20µM,·,–,–
O=c1c2ccccc2sc2nc(C3CCCCC3)n(Cc3ccco3)c(=O)c12,–,–,–,–,–
CCOc1ccc(C2C(=O)N(C3CCCCCC3)CC(=O)N2CCc2ccccc2)cc1OC (configuration not stated),·,–,·,–,–
COC1OC(c2ccccc2)=C(c2ccc(C(N)=O)cc2)c2ccc(F)cc21 (configuration not stated),–,–,·,–,–
CCc1ccc2occ(CC(=O)Nc3ccc(OC)c(Cl)c3)c2c1,?,16µM,·,–,–
NS(=O)(=O)c1ccc(CCNC(=O)C2CCN(S(=O)(=O)c3cnc[nH]3)CC2)cc1,–,–,–,–,25µM
COc1ccc2c(c1)CC/C(=C/c1ccccn1)C2=O,–,?,–,–,–
O=C(CC(=O)c1cc(Cl)ccc1O)c1ccccc1,?,10µM,–,–,–
O=C(O)c1ccc2c(ccc3nn(-c4ccc(/C=C/c5ccc(-n6nc7ccc8cc(C(=O)O)ccc8c7n6)cc5[S+](=O)([O-])[O-])c([S+](=O)([O-])[O-])c4)nc32)c1,–,·,·,·,·
Cc1c(C(=O)Nc2cccc(F)c2)cnn1-c1ccccc1,–,10µM,–,–,–
O=[N+]([O-])c1cccnc1Sc1ccc(Br)cc1,–,13µM,–,–,–
O=C(Nc1cccc(NC(=O)c2cccc(F)c2)n1)c1cccc(F)c1,–,10µM,–,–,–
Cc1nc(CNS(=O)(=O)c2cccc(F)c2)cs1,–,–,–,–,–
CS(=O)(=O)c1ccc(NC(=O)COc2ccccc2C(=O)Nc2ccccc2)cc1,–,·,·,·,·
CCOc1cccc2sc(N(Cc3cccnc3)C(=O)c3ccc(C#N)cc3)nc12,·,–,·,–,–
CCc1ccccc1NC(=O)CSc1nc2c(oc3ccccc32)c(=O)n1-c1ccccc1,·,–,·,–,–
CCOC(=O)[C@]12CCC=C1N(CCC1=CCCCC1)C(=O)[C@H](CC(=O)NCc1ccccc1)C2,–,–,·,–,–
Cc1ccc(Sc2ncccc2[N+](=O)[O-])cc1,–,?,–,–,–
FC(F)(F)c1cc(-c2ccccc2)nc(NCC2CCCO2)n1 (configuration not stated),–,13µM,–,–,–
Cc1ccc(N(C)C(=O)c2sc3nc4n(c(=O)c3c2C)CCCC4)cc1C,·,16µM,·,–,–
CC(C)NC(=O)C1(C)CCN1C(=O)c1cccc(F)c1 (configuration not stated),–,–,·,–,–
SMILES,aSyn yeast inh,TDP-43 yeast inh,TSG101-PTAP inh,Abeta yeast res,FUS yeast rescue
COc1ccccc1-c1cc(NC=O)c2ncc(-c3cccc(C(=O)N(C)C)c3)n2c1,–,–,·,–,–
Cc1cccc(Nc2ncnc3onc(-c4cccc(Cl)c4)c23)c1,–,–,–,–,–
O=[N+]([O-])c1nn(-c2ccc3c(c2)OCCO3)n(O)c1=Nc1ccc(Cl)cc1,–,–,–,–,–
O=C(Nc1cc(Cl)ccc1-n1cncn1)c1cc(F)c(F)c(F)c1F,–,22.4µM,–,–,–
O=[N+]([O-])c1ccc(O)c(/C=N/Nc2nc3ccccc3[nH]2)c1,–,–,–,–,·
CCOC(=O)n1c(=O)n(Cc2ccc(Cl)cc2Cl)c2ccccc21,–,22µM,–,–[9.22 µM],–
COc1ccc(S(=O)(=O)NCCc2csc3nc(-c4ccc(OC)c(OC)c4)nn23)cc1C,·,–,·,–,–
CC(C)Cn1c(N)c(C(=O)COC(=O)c2ccc(Cl)cc2)c(=O)n(C)c1=O,–,·,–,–,–
Cc1cc(C)c2c(CN3CCCCC3)cc(=O)oc2c1,–,–,–,–,–
COc1ccccc1C(=O)O/N=C(\N)c1ccccc1Cl,–,16µM,–,–,–
